Calls of active or inactive are those of the source. Calls come from the whole dose curve; as a rule, active = well fitted activation curve with a large enough effect in the repeat runs; inconclusive = weak or mixed curves; inactive = flat fitted curve, though single readings scatter.
Target: KiSS-1 receptor (Homo sapiens) (UniProt Q969F8)
Test: Human kisspeptin (KISS1R) small molecule agonists, calcium flux assay in KISS1R-HEK293 cells (AID 1920064)
Method in brief: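 Calcium flux read-out: kinetic fluorescence at Ex/Em=480/540, 1 s intervals over 3 min, after pin-tool compound addition to dye-loaded KISS1R-HEK293 cells. Fifteen concentrations, triplicates.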

Chain of KiSS-1 receptor (Homo sapiens) (Q969F8 whole entry, looked up): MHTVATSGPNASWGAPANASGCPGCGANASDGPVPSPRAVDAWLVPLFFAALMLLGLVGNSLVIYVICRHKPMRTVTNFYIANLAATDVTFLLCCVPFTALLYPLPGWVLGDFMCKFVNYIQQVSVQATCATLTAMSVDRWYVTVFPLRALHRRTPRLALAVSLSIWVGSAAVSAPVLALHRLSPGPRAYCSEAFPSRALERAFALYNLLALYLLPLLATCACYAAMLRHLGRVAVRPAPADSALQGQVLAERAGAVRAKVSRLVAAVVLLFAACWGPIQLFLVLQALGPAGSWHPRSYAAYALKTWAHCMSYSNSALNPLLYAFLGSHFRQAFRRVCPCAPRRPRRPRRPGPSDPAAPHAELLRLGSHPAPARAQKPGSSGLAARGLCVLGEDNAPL

SMILES | outcome
C=COCCCCO | inactive
CN(C)CCCCl | inactive
CCCCCCCCCCCCSC | inactive
CCCC(=O)C(CC)Sc1ccoc1C (configuration not stated) | inactive
CCCCCCCCC=O | inactive
COc1ccc2sc(C(=O)Nc3nnn[nH]3)c(OC(C)C)c2c1 | inactive
CCc1cccc(CC)c1N(COC)C(=O)CS(=O)(=O)O | inactive
CC(=O)c1ccc(Cl)c(Cl)c1Cl | inactive
COc1ccccc1OCC(O)CN1CCN(CC(=O)Nc2c(C)cccc2C)CC1 (configuration not stated) | inactive
Cc1cc(O)c(C)c(C)c1O | inactive
OCCN1CN(CCO)CN(CCO)C1 | inactive
Cc1ccc(OC(=O)c2ccccc2O)cc1 | inactive
N#C/C(=C1\SCC(c2ccccc2Cl)S1)n1ccnc1 (configuration not stated) | inactive
CC(C)COC(=O)COc1cc(Cl)c(Cl)cc1Cl | inactive
COC(=O)C1=C(C)NC(C)=C(C(=O)OC(C)(C)CN(C)CCC(c2ccccc2)c2ccccc2)C1c1cccc([N+](=O)[O-])c1 (configuration not stated) | inactive
CCC(=O)Oc1ccc2c(c1)CC[C@@H]1[C@@H]2CC[C@@]2(C)[C@H]1C[C@@H](OC(=O)CC)[C@@H]2OC(=O)CC | inactive
CNC(=O)N(c1ccccc1)c1ccccc1 | inactive
CN1CC(=O)N/C1=N/C(=O)Nc1cccc(Cl)c1 | inactive
BrC(Br)C(Br)Br | inactive
N[C@H]1CN(c2c(F)cc3c(=O)c(C(=O)O)cn(C4C[C@H]4F)c3c2Cl)CC12CC2 (some centres not stated) | inactive
Oc1cccc(O)c1O | inactive
CC(C)(O)CCC(C)(C)O | inactive
CCC(C(=O)O)c1ccc(N2Cc3ccccc3C2=O)cc1 (configuration not stated) | inactive
COc1c(C)c2c(c(O)c1C/C=C(\C)CCC(=O)OCCN1CCOCC1)C(=O)OC2 | inactive
O=CNNC=O | inactive
Clc1ccc2n[nH]nc2c1 | inactive
COc1ccccc1OC(=O)Oc1ccccc1OC | inactive
